The source of these data is PubChem BioAssay AID828 (The Scripps Research Institute Molecular Screening Center, 2007).

Screen size: about 140,000 compounds; about 550 (0.39%) were called active. Cut-off read from the data, not from the text of the source: active = inhibition above about 27%; inactive = the rest. The full list was thinned out, with actives kept by preference.

The target in the experiment is Galanin receptor type 2 (Homo sapiens) (UniProt O43603). The experiment in a line: GALR2 antagonists in receptor-expressing cells, primary screen (AID 828).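 Note: cells stimulated with galanin 1-16 at roughly its EC80; 0% = agonist challenge control and 100% = basal control without agonist.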 Conditions: antagonist mode, at 4 µM, active compounds read high.
Sequence of Galanin receptor type 2 (Homo sapiens) (O43603 whole entry, looked up): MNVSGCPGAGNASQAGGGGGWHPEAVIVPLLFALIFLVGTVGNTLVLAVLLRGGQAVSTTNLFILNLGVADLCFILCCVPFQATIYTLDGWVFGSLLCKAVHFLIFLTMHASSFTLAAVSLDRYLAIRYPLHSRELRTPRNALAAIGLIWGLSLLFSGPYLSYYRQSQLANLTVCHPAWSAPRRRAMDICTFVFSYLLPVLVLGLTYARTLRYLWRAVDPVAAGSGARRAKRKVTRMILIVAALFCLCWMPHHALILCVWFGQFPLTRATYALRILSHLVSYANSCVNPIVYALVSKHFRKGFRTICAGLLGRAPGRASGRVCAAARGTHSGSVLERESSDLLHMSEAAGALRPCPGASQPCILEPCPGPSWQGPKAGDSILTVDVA
As for `CC(=O)Nc1cc(C(=O)O)ccc1S(=O)(=O)c1ccc(Cl)cc1`, the inhibition was 4.42% (inactive).
For `CCCNC(=O)c1ccc(Cl)c(Cl)c1`, the inhibition is 10.1% (inactive).
For the compound `CC1(C)CC(=O)C/C(=N\NC(=O)c2cccs2)C1`, the inhibition was 9.6% (inactive).
As for `Cc1ccc2nc(-c3cccnc3)c(NC3CCCC3)n2c1`, the inhibition was 21.2% (inactive).
Turning to `COc1cc2c(cc1OC)C(=O)NCC(C)(C)O2`, the inhibition was 1.34% (inactive).
Turning to `CN(C)c1ccc(-n2cccc2/C=N/n2cnnc2)cc1`, the inhibition was 0.57% (inactive).
For the compound `NS(=O)(=O)c1ccc(CCNC(=S)Nc2ccc(S(N)(=O)=O)cc2)cc1`, the inhibition is 5.94% (inactive).
With `COC(=O)c1cc(NC(=O)Cc2ccccc2[N+](=O)[O-])ccc1Cl` the figure was 16.4% (inactive); with `S=c1[nH]nc(-c2cccnc2)n1/N=C/C(Cl)=C\c1ccccc1`, 18% (inactive).
With `COc1ccc(NS(=O)(=O)c2ccc(NC(=O)c3ccc(N(C)S(C)(=O)=O)cc3)cc2)cc1`, the inhibition is 3.65% (inactive).
In the case of `CC(=O)COc1ccc2c(-c3ccccc3)cc(=O)oc2c1`, the inhibition is -10.7% (inactive).
As to `CCOC(=O)c1c(NC(=S)NC(=O)/C=C/c2cccs2)sc(C)c1C`, the inhibition was -8.3% (inactive).
`COc1ccc(/C=C(\C#N)C(=O)NCCCn2ccnc2)cc1`: the inhibition is 8.04% (inactive).
Take `COc1ccc(/C=N/OCC(=O)N(Cc2ccccc2)c2ccccc2C(=O)O)cc1`: the inhibition is 2.54% (inactive).
In the case of `CC(=O)c1c(C)[nH]c(C(=O)NCc2ccc(C)cc2)c1C`, the inhibition is -10.3% (inactive).
For `O=C(/C=C/Sc1ncn[nH]1)c1ccc(Cl)cc1`, the inhibition is 36.3% (active).
Turning to `CN(C)S(=O)(=O)c1cccc(NC(=O)COC(=O)C2(c3ccccc3F)CCCC2)c1`, the inhibition is 31.7% (active).
With `O=C(Nn1c(-c2ccccc2)nc2ccccc2c1=O)c1ccc([N+](=O)[O-])cc1` the figure was -0.78% (inactive); with `Cc1ccc(C(=O)N2CC(=O)Nc3ccccc32)o1`, -5.68% (inactive); with `Cn1c(-c2ccco2)nc2cc3ccccc3cc21`, 29.7% (active).
With `Cc1cccc(C(=O)NCC(=O)OCC(=O)N2CC3(C)CC2CC(C)(C)C3)c1` (stereo unspecified), the inhibition is 1.61% (inactive).
Take `COc1ccc(OC)c(/C=C/C(=O)OCC(=O)Nc2ccc3c(c2)OCCO3)c1`: the inhibition was 4.33% (inactive).
For `CCCCCCCCCOC1OC(CO)C(O)C(O)C1NC(C)=O` (stereo unspecified), the inhibition is -2.61% (inactive).
Take `CC(Sc1nc(-c2ccccc2)cc(C(F)(F)F)n1)C(=O)Nc1ccc2c(c1)OCO2` (stereo unspecified): the inhibition was 0.9% (inactive).
To `Cc1cc(-c2n[nH]c(=S)n2/N=C/C(Br)=C/c2ccccc2)n[nH]1` belongs 34.7% (active).
As to `O=[N+]([O-])c1ccccc1SNc1ccccn1`, the inhibition was 0.95% (inactive).
